Drawing on PubChem BioAssay (NCI), this text covers growth for 36 compounds.

SMILES strings stand for the structures. Values joined by “and” are separate entries in the source; they are usually repeats but may differ in a detail not shown here. Equal entries are not always repeated. Compounds without any hit were thinned out: in the full panel of roughly 83,000, 20% have a hit.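 48-hour exposure, single concentration, 96-well plates; percent growth endpoint where 0 means no net growth. Active: below 10.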 Active and inactive are the calls of the source.

This test deals with UACC-62 melanoma. Kind of test: NCI-60 one-dose screen, 48 h (100 = growth as untreated, 0 = no growth, -100 = all killed). As to conditions: 10 µM unless noted.
For the compound `c1ccc2c(c1)O[As](O[As]1Oc3ccccc3O1)O2`, the growth was 43.8% (inactive).

On to `COc1cc2c(cc1OC)[C@@H]1C(=O)c3ccc4c(c3O[C@@H]1CO2)C[C@H](C(C)C)O4`, for which the growth was 66.7% (inactive).

`CC(=O)Cc1ccc2c(c1)OCO2`: the growth was 103% (inactive).

For `CCN(CC)CCn1c(=O)n(C)c2ccccc21`, the growth is 109% (inactive).

For the compound `CC(=O)c1cccc(S(=O)(=O)F)c1`, the growth was 103% (inactive).

As for `COc1cc2c(c(OC)c1OC)-c1ccc(O)cc1[C@@H](NC(C)=O)CC2`, the growth is 45.6% (inactive) and 24.4% (inactive).

For the compound `Cc1c2ccncc2c(C)c2c1[nH]c1ccccc12`, the growth was 56.5% (inactive).

On to `NC(=O)Oc1cc(OC(N)=O)cc(N(CCCl)CCCl)c1`, for which the growth is 46.2% (inactive).

As for `Nc1cccnc1`, the growth was 109% (inactive).

With `C/C=C(/C)C(=O)O[C@H]1CC[C@@]2(C)[C@@H]3CC[C@H]4[C@]5(O)C[C@H](O)[C@@]6(O)[C@@H](CN7C[C@@H](C)CC[C@H]7[C@@]6(C)O)[C@]5(O)C[C@@]42O[C@@]13O`, the growth is 127% (inactive).

Consider `C[C@]12CCC(=O)C[C@@H]1CC[C@@H]1[C@@H]2CC[C@]2(C)[C@@H](OC(=O)N(CCCl)N=O)CC[C@@H]12`, for which the growth is 13.5% (inactive).

Take `CC1(C)N=C(N)N=C(N)N1c1ccc(CCC(=O)Nc2ccc(S(=O)(=O)F)cc2)cc1`: the growth is 26.2% (inactive).

As for `Cc1c(C)c(N)c(C)c(C)c1N`, the growth was 66.3% (inactive).

In the case of `Cc1ccc(C(=O)O[C@H](C(=O)O)[C@H](OC(=O)c2ccc(C)cc2)C(=O)O)cc1`, the growth is 104% (inactive).

Take `O=S(=O)(F)c1cccc(Cl)c1C[P+](c1ccccc1)(c1ccccc1)c1ccccc1`: the growth was 90.2% (inactive).

For `CN1CCC2(CC1)C(C#N)C(=O)NC(=O)C2C#N` (stereo unspecified), the growth was 101% (inactive).

As to `COc1ccc(N)cc1N`, the growth was 105% (inactive).

As for `Cc1cc(NC(=O)NCCCOc2ccc(N3C(N)=NC(N)=NC3(C)C)cc2Cl)ccc1S(=O)(=O)F`, the growth was 25.2% (inactive).

Turning to `O=[N+]([O-])c1cc(Cl)c(Cl)c([N+](=O)[O-])c1Cl`, the growth is 86% (inactive).

For `O=C1c2ccccc2C(=O)N1N1CC1c1ccccc1` (stereo unspecified), the growth was 105% (inactive).

`CC1(C)CN=C(NN=C(/C=C/c2ccc(C(F)(F)F)cc2)/C=C/c2ccc(C(F)(F)F)cc2)NC1`: the growth is -83.8% (active).

Regarding `C#COc1cccc(Nc2ncnc3cc(NC(=O)CF)ccc23)c1`, the growth is 26.4% [6.25 µM] (inactive).

Regarding `COc1ccc(/C=C(/C)[N+](=O)[O-])cc1OC`, the growth is 46.1% (inactive) and 23.8% (inactive).

With `Cc1cc[n+](CCc2ccccc2)cc1`, the growth is 102% (inactive) and 116% (inactive).

`CC1=C(C)C(=O)O[C@@H]([C@](C)(O)[C@]2(O)CC[C@@]3(O)[C@@H]4C[C@H]5O[C@]56CC=CC(=O)[C@]6(C)[C@H]4CC[C@]23C)C1`: the growth is -5.31% (active).

Turning to `O=S1(=O)OCCO1`, the growth was 87.4% (inactive).

On to `COc1c(O)cc2c(c1OC)-c1ccc(SC)c(=O)cc1C(NC(C)=O)CC2` (stereo unspecified), for which the growth is 18.6% (inactive).

Take `Nc1nc(=S)nc(N)[nH]1`: the growth is 101% (inactive).

With `O=Cc1cn(Cc2ccccc2)c2ccccc12`, the growth is 32.6% (inactive).

Regarding `O=C(O)C(O)c1ccc(Cl)cc1` (stereo unspecified), the growth is 103% (inactive) and 106% (inactive).

As to `C[C@H](O)CCC(=O)c1ccoc1`, the growth was 96% (inactive).

As to `c1ccc2c(c1)sc1ccccc12`, the growth is 100% (inactive).

For `O=C1CN2CCC1CC2`, the growth was 104% (inactive).

Take `Cn1cc(C(=O)C[n+]2ccccc2)c2ccccc21`: the growth is 105% (inactive).

As to `Cc1cc(C(C)(C)C)ccc1O`, the growth was 109% (inactive).

`N#CC(C#N)=Cc1cccc(F)c1`: the growth was 98.2% (inactive).
